Here are results for one sequence from paper PMC7862700, “An all-to-all approach to the identification of sequence-specific readers for epigenetic DNA modifications on cytosine”.

What all share (assay): DAPPL (digital affinity profiling via proximity ligation, sequencing); 10 mM Tris-HCl pH 7.5, 50 mM NaCl, 1 mM DTT, 4% glycerol, room temperature, 30 min; GST-TFs on glutathione beads, 16-mer random dsDNA library, 0.1% formaldehyde crosslink after washing; high values mean tight binding
The target in one assay is T1, FEV (Homo sapiens, UniProt Q99581 1-238).
T1 sequence: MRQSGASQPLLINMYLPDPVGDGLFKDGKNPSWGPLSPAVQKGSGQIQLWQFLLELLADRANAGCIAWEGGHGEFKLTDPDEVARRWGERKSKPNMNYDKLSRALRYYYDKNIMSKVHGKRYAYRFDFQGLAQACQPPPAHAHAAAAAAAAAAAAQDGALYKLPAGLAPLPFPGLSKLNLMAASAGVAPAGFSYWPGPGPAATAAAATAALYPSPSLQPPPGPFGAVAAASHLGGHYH
As to conditions: protein: recombinant; tags: N-terminal GST; dsDNA, one strand shown. In a few lines: (§1)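 Binding signal is each hexamer's read frequency for a factor divided by its frequency in the tag-only sample. The factors were GST-fused human transcription factors from yeast, captured on glutathione beads, DNA-barcoded and pooled with that sample. Pools were incubated with 200 nmole of a random double-stranded 16-mer DNA library in Tris/NaCl/DTT/glycerol buffer at room temperature for 30 min, then washed, crosslinked with 0.1% formaldehyde, proximity-ligated with BsaI/T4 ligase (1 h, 37 °C), PCR-amplified and sequenced on an Illumina NextSeq500.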

The next assay has as its target ETV5 (Homo sapiens, UniProt P41161 1-510). As to conditions: protein: recombinant; tags: N-terminal GST; dsDNA, one strand shown. In a few lines: as §1
A further assay addresses HSF1 (Homo sapiens, UniProt Q00613 1-529). The conditions noted are these: protein: recombinant; tags: N-terminal GST; chain copies: 3; dsDNA, one strand shown. In a few lines:
as §1

A further assay has as its target T2, SPIC (Homo sapiens, UniProt Q8N5J4 1-248).
T2 sequence: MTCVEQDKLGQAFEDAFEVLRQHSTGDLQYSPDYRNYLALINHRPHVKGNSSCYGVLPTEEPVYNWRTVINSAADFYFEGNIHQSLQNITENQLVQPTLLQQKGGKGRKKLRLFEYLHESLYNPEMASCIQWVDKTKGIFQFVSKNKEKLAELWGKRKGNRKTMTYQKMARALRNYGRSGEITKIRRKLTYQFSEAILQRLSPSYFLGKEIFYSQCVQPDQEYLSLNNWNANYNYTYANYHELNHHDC
The conditions noted are these: protein: recombinant; tags: N-terminal GST; dsDNA, one strand shown. The method in brief:
as §1

In a further assay the target is ELF4 (Homo sapiens, UniProt Q99607 1-663). As to conditions: protein: recombinant; tags: N-terminal GST; dsDNA, one strand shown. The method in brief: as §1
Sequence of ELF4 (Q99607 whole entry): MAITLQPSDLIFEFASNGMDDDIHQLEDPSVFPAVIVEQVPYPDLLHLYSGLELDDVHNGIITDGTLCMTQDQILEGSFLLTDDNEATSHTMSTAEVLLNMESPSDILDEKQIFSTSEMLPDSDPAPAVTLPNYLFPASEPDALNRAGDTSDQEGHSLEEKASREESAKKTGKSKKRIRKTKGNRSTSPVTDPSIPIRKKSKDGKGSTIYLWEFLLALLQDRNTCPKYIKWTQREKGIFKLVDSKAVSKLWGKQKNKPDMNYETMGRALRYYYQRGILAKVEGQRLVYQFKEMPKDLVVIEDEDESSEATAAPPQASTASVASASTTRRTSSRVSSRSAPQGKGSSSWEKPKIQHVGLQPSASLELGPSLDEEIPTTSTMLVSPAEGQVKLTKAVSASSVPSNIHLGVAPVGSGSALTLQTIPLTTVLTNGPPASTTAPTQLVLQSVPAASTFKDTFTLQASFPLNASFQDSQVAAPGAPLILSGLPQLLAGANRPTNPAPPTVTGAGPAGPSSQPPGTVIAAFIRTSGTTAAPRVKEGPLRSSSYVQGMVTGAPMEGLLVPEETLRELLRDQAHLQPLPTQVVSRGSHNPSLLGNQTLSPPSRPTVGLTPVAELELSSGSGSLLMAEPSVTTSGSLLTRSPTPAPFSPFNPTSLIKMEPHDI
The next assay has as its target T3, ELK4 (Homo sapiens, UniProt P28324-2 1-405).
T3 sequence: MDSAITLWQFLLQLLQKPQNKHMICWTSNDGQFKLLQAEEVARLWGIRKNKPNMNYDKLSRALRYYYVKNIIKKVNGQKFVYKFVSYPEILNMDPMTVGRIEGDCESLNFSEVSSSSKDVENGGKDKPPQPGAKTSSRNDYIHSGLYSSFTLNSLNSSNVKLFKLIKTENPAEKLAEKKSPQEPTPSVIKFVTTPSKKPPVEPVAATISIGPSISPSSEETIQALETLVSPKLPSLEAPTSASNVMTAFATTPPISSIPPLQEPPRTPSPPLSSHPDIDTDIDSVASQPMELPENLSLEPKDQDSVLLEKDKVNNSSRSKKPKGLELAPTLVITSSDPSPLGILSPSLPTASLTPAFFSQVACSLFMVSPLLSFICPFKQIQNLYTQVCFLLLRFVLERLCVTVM
As to conditions: protein: recombinant; tags: N-terminal GST; dsDNA, one strand shown. In a few lines:
as §1

The next assay has as its target T4, ETV2 (Homo sapiens, UniProt O00321 1-342).
T4 sequence: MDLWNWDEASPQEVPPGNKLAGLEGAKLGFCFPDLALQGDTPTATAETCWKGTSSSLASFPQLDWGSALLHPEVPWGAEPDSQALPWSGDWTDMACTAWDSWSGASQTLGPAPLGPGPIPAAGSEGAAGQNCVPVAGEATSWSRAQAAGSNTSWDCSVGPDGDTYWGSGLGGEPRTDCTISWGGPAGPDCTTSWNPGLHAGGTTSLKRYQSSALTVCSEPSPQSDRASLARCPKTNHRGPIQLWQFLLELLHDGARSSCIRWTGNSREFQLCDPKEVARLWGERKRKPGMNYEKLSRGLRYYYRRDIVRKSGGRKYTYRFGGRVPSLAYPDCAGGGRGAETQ
The conditions noted are these: protein: recombinant; tags: N-terminal GST; dsDNA, one strand shown. The method in brief: as §1

A further assay deals with T5, ELF3 (Homo sapiens, UniProt P78545 1-371).
T5 sequence: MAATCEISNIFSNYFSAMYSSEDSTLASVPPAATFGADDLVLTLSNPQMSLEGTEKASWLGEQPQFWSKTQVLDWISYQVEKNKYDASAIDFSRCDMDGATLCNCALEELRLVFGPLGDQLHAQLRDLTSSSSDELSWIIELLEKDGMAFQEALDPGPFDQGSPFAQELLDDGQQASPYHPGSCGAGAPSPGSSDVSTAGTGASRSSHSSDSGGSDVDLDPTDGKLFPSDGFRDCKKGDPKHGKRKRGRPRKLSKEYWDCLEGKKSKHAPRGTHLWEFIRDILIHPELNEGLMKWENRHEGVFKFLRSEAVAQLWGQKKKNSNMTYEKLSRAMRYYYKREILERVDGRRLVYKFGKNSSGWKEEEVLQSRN
The conditions noted are these: protein: recombinant; tags: N-terminal GST; dsDNA, one strand shown. The method in brief: as §1

The target of another assay is CRX (Homo sapiens, UniProt O43186 1-299). As to conditions: protein: recombinant; tags: N-terminal GST; dsDNA, one strand shown. In a few lines: as §1
Sequence of CRX (O43186 whole entry): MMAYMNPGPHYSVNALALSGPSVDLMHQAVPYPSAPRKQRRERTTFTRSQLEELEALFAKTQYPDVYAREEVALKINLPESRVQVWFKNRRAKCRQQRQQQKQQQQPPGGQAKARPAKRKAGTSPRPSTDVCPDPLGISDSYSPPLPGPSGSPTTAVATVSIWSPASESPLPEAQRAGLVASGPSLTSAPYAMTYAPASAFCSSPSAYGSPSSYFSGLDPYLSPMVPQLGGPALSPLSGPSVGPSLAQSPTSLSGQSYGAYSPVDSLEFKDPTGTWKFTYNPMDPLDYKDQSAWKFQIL
The next assay concerns the target ETV1 (Homo sapiens, UniProt P50549 1-477). As to conditions: protein: recombinant; tags: N-terminal GST; dsDNA, one strand shown. The method in brief: as §1
The target in another assay is T6, ERF (Homo sapiens, UniProt P50548 1-548).
T6 sequence: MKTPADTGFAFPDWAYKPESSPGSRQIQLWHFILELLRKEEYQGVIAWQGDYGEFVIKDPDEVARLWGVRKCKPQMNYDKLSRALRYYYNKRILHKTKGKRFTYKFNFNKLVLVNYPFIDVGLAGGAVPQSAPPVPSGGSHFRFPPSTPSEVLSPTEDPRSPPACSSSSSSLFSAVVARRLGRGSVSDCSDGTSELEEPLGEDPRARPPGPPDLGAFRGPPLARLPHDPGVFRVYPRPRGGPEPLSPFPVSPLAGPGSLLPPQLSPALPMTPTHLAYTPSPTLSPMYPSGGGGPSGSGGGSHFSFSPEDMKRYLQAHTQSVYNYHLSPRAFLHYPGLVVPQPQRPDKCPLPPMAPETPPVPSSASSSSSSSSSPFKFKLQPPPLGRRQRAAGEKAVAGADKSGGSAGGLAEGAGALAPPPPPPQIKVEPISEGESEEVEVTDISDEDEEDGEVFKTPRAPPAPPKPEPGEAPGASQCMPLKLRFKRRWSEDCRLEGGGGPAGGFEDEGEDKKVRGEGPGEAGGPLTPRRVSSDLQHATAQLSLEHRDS
As to conditions: protein: recombinant; tags: N-terminal GST; dsDNA, one strand shown. The method in brief: as §1

A further assay has as its target T7, ETV3L (Homo sapiens, UniProt Q6ZN32 1-361).
T7 sequence: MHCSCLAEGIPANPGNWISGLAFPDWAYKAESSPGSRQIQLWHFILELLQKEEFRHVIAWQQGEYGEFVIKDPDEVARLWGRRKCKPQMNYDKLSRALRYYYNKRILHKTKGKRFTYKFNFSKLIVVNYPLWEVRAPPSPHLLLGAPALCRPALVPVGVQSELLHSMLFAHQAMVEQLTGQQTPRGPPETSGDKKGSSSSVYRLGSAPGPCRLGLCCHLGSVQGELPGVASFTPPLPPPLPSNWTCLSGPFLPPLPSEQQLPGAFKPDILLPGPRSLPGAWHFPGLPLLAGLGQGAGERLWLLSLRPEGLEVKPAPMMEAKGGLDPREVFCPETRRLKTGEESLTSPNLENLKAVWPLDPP
As to conditions: protein: recombinant; tags: N-terminal GST; dsDNA, one strand shown. The method in brief:
as §1

The target of a further assay is T8, ETS2 (Homo sapiens, UniProt P15036 1-469).
T8 sequence: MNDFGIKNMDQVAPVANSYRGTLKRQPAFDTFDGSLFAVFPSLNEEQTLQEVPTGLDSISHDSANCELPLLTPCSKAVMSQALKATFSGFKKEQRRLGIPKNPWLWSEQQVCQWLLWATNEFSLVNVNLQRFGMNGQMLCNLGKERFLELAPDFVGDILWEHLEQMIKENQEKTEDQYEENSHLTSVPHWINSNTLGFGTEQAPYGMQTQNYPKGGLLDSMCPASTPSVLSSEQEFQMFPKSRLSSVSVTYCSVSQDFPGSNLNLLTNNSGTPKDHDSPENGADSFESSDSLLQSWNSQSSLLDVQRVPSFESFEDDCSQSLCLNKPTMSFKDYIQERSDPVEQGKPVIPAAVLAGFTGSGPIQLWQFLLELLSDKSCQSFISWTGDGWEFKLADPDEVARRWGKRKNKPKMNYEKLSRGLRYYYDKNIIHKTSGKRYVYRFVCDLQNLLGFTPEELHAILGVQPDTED
As to conditions: protein: recombinant; tags: N-terminal GST; dsDNA, one strand shown. In a few lines: as §1

The target in a further assay is T9, SPDEF (Homo sapiens, UniProt O95238 1-335).
T9 sequence: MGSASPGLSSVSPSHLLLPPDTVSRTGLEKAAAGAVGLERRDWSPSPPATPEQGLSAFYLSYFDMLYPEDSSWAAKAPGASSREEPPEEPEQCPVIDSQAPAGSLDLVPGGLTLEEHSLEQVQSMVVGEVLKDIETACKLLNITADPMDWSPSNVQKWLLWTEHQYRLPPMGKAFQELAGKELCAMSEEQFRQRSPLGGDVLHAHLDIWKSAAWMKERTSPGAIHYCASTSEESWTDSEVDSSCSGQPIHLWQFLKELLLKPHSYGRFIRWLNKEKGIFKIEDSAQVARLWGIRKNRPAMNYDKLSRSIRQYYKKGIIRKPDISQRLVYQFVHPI
The conditions noted are these: protein: recombinant; tags: N-terminal GST; dsDNA, one strand shown. The method in brief: as §1

For the next assay, the target named is T10, ETV7 (Homo sapiens, UniProt Q9Y603 1-341).
T10 sequence: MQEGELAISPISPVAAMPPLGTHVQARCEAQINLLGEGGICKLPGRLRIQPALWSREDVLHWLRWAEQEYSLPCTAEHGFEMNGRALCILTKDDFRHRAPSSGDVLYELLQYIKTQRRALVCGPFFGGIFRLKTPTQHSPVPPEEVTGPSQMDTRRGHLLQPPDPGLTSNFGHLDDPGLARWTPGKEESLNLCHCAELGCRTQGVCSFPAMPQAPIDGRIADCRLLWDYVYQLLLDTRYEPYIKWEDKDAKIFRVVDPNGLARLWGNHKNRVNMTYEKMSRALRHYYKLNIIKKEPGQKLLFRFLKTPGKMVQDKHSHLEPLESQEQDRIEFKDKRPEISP
The conditions noted are these: protein: recombinant; tags: N-terminal GST; dsDNA, one strand shown. The method in brief: as §1

The target in a further assay is T11, ELF5 (Homo sapiens, UniProt Q9UKW6-2 1-255).
T11 sequence: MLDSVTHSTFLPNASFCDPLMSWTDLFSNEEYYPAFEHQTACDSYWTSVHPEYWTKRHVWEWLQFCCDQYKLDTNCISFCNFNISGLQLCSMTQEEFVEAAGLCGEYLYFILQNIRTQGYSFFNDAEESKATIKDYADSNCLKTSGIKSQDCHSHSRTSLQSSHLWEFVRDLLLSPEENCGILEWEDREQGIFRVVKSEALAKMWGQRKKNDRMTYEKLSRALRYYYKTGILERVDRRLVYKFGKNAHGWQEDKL
As to conditions: protein: recombinant; tags: N-terminal GST; dsDNA, one strand shown. In a few lines:
as §1

The target of the next assay is T12, ETV3 (Homo sapiens, UniProt P41162-2 1-143).
T12 sequence: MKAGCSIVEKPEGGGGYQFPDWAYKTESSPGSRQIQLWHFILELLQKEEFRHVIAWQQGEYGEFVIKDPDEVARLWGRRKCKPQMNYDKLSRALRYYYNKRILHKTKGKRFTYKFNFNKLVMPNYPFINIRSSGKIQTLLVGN
As to conditions: protein: recombinant; tags: N-terminal GST; dsDNA, one strand shown. In a few lines: as §1

The next assay deals with ETV6 (Homo sapiens, UniProt P41212 1-452). As to conditions: protein: recombinant; tags: N-terminal GST; dsDNA, one strand shown. The method in brief:
as §1

Sequence of ETV5 (P41161 whole entry): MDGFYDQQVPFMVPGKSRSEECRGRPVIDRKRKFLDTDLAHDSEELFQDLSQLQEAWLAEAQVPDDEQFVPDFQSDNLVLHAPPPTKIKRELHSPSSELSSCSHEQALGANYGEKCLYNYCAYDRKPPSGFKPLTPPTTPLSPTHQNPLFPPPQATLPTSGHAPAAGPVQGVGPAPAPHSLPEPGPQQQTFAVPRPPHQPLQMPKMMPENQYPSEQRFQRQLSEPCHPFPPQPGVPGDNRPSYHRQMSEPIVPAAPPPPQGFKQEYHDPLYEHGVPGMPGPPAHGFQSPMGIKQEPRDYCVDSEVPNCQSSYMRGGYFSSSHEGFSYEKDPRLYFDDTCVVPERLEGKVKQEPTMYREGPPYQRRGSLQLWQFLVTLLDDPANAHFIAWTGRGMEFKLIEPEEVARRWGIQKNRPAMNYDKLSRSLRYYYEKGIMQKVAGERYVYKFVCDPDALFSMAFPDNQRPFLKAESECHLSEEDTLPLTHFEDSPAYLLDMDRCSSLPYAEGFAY
Sequence of ETV6 (P41212 whole entry): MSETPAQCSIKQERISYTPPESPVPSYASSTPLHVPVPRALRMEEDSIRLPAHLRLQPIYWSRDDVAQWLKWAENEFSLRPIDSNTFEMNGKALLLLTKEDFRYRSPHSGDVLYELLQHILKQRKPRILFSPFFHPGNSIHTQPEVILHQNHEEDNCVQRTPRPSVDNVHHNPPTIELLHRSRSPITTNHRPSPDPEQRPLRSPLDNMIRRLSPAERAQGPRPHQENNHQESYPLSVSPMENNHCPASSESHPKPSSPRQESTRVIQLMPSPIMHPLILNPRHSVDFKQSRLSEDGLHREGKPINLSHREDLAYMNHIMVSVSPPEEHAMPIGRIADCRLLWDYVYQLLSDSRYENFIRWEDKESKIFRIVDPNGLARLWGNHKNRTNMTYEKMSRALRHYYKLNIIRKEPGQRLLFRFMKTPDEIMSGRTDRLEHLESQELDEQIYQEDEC
Sequence of HSF1 (Q00613 whole entry): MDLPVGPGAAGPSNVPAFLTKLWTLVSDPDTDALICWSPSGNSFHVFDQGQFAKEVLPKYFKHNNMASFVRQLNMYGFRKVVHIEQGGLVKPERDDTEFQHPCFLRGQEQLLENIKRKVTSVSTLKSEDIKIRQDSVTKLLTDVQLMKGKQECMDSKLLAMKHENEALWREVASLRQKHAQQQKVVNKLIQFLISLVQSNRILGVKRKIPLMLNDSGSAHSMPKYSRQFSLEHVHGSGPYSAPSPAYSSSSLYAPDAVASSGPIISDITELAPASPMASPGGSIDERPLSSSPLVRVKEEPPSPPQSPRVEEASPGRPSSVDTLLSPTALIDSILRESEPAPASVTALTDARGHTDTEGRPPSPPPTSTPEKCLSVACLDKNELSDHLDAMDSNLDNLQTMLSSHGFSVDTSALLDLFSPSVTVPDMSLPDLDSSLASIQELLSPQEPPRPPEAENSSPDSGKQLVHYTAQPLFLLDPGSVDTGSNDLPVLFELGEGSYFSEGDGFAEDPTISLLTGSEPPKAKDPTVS
Sequence of ETV1 (P50549 whole entry): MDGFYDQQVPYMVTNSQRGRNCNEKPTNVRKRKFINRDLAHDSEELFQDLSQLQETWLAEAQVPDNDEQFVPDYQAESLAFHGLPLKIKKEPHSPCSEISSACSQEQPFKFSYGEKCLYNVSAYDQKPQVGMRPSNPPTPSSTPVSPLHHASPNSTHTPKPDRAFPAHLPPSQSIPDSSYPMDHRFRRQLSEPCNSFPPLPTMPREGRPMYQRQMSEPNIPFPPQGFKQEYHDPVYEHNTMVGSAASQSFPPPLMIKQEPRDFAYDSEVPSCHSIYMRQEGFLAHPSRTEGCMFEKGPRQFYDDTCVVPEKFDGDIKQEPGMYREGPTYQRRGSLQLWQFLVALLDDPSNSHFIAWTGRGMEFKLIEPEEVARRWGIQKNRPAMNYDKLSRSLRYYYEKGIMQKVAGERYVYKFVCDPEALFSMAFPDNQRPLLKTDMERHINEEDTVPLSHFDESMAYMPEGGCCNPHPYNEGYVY

For CTCTAC, the binding signal with FEV was 1.57 fold enrichment (6-mer frequency, TF over GST control); in the assay with ETV5, 1.33 fold enrichment (6-mer frequency, TF over GST control); in the assay with HSF1, 1.37 fold enrichment (6-mer frequency, TF over GST control); with SPIC, 1.51 fold enrichment (6-mer frequency, TF over GST control); with ELF4, 1.46 fold enrichment (6-mer frequency, TF over GST control); with ELK4 it was 1.38 fold enrichment (6-mer frequency, TF over GST control). In addition, the binding signal with ETV2 is 1.35 fold enrichment (6-mer frequency, TF over GST control); with ELF3, 1.47 fold enrichment (6-mer frequency, TF over GST control); with CRX it was 1.18 fold enrichment (6-mer frequency, TF over GST control); with ETV1, 1.4 fold enrichment (6-mer frequency, TF over GST control); with ERF, 1.45 fold enrichment (6-mer frequency, TF over GST control); with ETV3L, 1.66 fold enrichment (6-mer frequency, TF over GST control). In addition, the binding signal was 1.48 fold enrichment (6-mer frequency, TF over GST control) with ETS2; 1.54 fold enrichment (6-mer frequency, TF over GST control) in the assay with SPDEF; 1.28 fold enrichment (6-mer frequency, TF over GST control) with ETV7; 1.52 fold enrichment (6-mer frequency, TF over GST control) in the assay with ELF5; 1.51 fold enrichment (6-mer frequency, TF over GST control) with ETV3; 1.43 fold enrichment (6-mer frequency, TF over GST control) in the assay with ETV6.
